Assay outcomes deposited in PubChem BioAssay by The Scripps Research Institute Molecular Screening Center.
The entries come from a sample that favours hits as a whole.
TbREL1 primary: TbREL1 inhibition, primary screen; P86926; TbREL1 RNA ligation, FRET fluorescence; inhibition, % at 9.66 µM; actives 0.49% (n = 89,000); AID 1117264;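 active means inhibition above the mean inhibition across all screened compounds plus 3 SD, cut at about 11% in these data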;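 further: 0% = plate median of test wells and 100% = NSC42067 control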
Target sequence (P86926 whole entry, looked up): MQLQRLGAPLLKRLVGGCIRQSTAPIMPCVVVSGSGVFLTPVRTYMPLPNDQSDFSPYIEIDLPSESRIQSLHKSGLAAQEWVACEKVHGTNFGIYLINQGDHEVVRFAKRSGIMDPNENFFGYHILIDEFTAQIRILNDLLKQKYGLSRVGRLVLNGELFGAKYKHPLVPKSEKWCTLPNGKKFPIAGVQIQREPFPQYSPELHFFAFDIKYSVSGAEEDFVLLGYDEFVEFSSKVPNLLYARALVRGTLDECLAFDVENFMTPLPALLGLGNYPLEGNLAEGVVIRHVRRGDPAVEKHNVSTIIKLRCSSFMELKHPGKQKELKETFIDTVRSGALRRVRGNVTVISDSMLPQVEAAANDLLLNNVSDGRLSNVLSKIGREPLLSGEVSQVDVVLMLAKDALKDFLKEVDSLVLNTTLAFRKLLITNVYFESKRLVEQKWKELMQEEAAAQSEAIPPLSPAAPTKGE
TbREL1 confirm: TbREL1 inhibition, confirmation. shares compounds with TbREL1 primary. TbREL1 RNA ligation, FRET fluorescence. inhibition, % at 9.66 µM. actives 37% (n = 390). AID 1117282;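 active means mean inhibition across replicates above a set limit taken from the earlier primary screen, cut at about 11% in these data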;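 further: 0% = REL1 with substrate and DMSO and 100% = REL1 plus control inhibitor NSC42067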
An asterisk follows results filed as active.

SMILES | TbREL1 primary | others
c1ccc(Cn2c(SCC3CCCCC3)nnc2-c2cccnc2)cc1 | 0
O=C(CSc1nnc(Cc2cccs2)n1-c1ccc(Cl)cc1)Nc1ccc(OCc2ccccc2)cc1 | -2
CN1CCC(N[C@@H](Cc2c[nH]c3ccccc23)C(=O)NCC(c2ccccc2)c2ccccc2)(C(=O)NC2CCCCC2)CC1 | -1
CN(C)CCCN(C(=O)c1ccc(C(=O)c2ccccc2)cc1)c1nc2cc3c(cc2s1)OCCO3 | 12* | TbREL1 confirm=8
CN(c1ccc(OCC(=O)Nc2ccc3[nH]c(=O)[nH]c3c2)cc1)S(=O)(=O)c1ccc(Cl)cc1 | 0
Cc1ccc(-n2c(-c3ccccc3)n[nH]c2=S)cc1 | -5
CCC(=O)NC(c1cccs1)c1cc([N+](=O)[O-])c2cccnc2c1OC (stereo not given) | 33* | TbREL1 confirm=9
O=C(Nc1ccon1)c1ccc(S(=O)(=O)N2CCOCC2)cc1 | 13* | TbREL1 confirm=5
COC(=O)C1=C(C)N(Cc2ccccc2)C(=S)N[C@H]1c1cccc(C(F)(F)F)c1 | -6
Cc1ccc(C=Nn2c(-c3n[nH]c4c3CCC4)n[nH]c2=S)o1 | -1
CCOc1ccc(-n2c(SCC(=O)Nc3ccc(S(=O)(=O)Nc4cc(C)nc(C)n4)cc3)nnc2-c2cccc(C)c2)cc1 | -6
c1nc(NCC2CC2)c2cc(-c3ccc4c(c3)OCO4)ccc2n1 | 2
O=C(c1cccnc1)N1CCN(C(=O)c2ccco2)CC1 | 2
COc1cccc(OC)c1OCCCSc1nc(C)cc(=O)[nH]1 | 4
CC(C)NC(=O)CCCn1cc([N+](=O)[O-])cn1 | 3
O=C(Nc1ccccc1)N1CCN(CCc2ccccc2)CC1 | -3
CN(C)CCCN(C(=O)c1ccc(S(=O)(=O)N2CCc3ccccc32)cc1)c1nc2ccc(Cl)cc2s1 | 6
CC1(C)Cc2c(c(-c3ccco3)[nH]c(=O)c2C#N)CS1 | 15* | TbREL1 confirm=4
COC(=O)C1=C(C)N(Cc2ccccc2C(F)(F)F)C(=NCc2ccc(C(F)(F)F)cc2)NC1c1ccc(C(F)(F)F)cc1 (stereo not given) | 25* | TbREL1 confirm=23*
Cc1ccc(-n2c(SCC(=O)Nc3ccc(S(=O)(=O)Nc4cc(C)nc(C)n4)cc3)nnc2-c2cccs2)cc1 | -2
C/C(C=NNC(=O)CSc1nc2ccccc2n1C)=C\c1ccccc1 | 4
Cc1cccc(NC(=O)N2CCC(N(C)CCC(C)C)CC2)c1 | 0
COCCOc1ccc(C(F)(F)F)cc1NC(=O)CN1C(=O)NC(C)(c2ccc3c(c2)OCO3)C1=O (stereo not given) | -2
O=C(NCc1cccs1)C1C2C=CC3(CN(Cc4ccccc4)C(=O)C13)O2 (stereo not given) | 2
Cc1ccc(C)c(NC(=O)CN(C)C(=O)Cc2ccccc2)c1 | -1
SMILES | TbREL1 primary | others
CN1CCN(c2ccc(NC(=O)c3cccs3)cc2)CC1 | 5
c1ccc(CCNCCOc2ccccc2)cc1 | 7
COc1ccc(-c2noc(C3CCCN(C(=O)NC4CCC(C)CC4)C3)n2)cc1 (stereo not given) | -3
Cc1ccc(OCCOCCN2CCN(C)CC2)c(C(C)(C)C)c1 | -1
Oc1ccc(-c2nn[nH]n2)c2cccnc12 | 16* | TbREL1 confirm=0
CC(=O)NCCNC(=O)C1(C)Cc2c(-c3cccc(C(N)=O)c3)ccnc2O1 (stereo not given) | 14* | TbREL1 confirm=5
O=C(CN1CCN(c2ccc(O)cc2)CC1)Nc1ccc2c(c1)OCCO2 | -2
COC(=O)C1=C(C)N(Cc2ccc(C(F)(F)F)cc2)C(=NCc2ccccc2C(F)(F)F)NC1c1ccccc1 (stereo not given) | 13* | TbREL1 confirm=14*
COc1cccc(N2CCN(C(=O)COc3cc(=O)n(C)c4ccccc34)CC2)c1 | 5
O=C(Nc1ccccc1)OCCN1CCCC12CCC(c1ccccc1)CC2 (stereo not given) | 6
CC(C)C[C@@H](CNCC(=O)[C@H](C)NC(=O)c1[nH]cnc1C(=O)N[C@@H](C)CN)NC(=O)c1nc[nH]c1C(=O)N[C@@H](Cc1ccccc1)C(=O)O | 11* | TbREL1 confirm=6
CCOc1ccc(-n2c(SCC(=O)Nc3ccccc3-c3ccccc3)nnc2-c2ccncc2)cc1 | 0
COc1ccc(C(=O)NCCS(=O)(=O)NCCc2ccccc2)cc1 | 2
COc1cc(NC(=O)c2ccccc2)c(C)cc1NC(=O)CSc1nnc(-c2ccccc2F)n1-c1ccc(C)cc1 | -1
COC(=O)C1=C(C)N(Cc2cccc(C(F)(F)F)c2)C(=NCc2cc(OC)c(OC)c(OC)c2)NC1CCc1ccccc1 (stereo not given) | 12* | TbREL1 confirm=20*
Cc1ccc2c(c1)N(CCCC(=O)NCc1cccs1)C(=O)CO2 | -1
CC(=O)c1ccc(-c2cc(C(C)=O)c3n(c2=O)CCC3)cc1 | -2
C=CCNc1nc(NCc2cccc(OC)c2)c2sc(-c3ccccc3)cc2n1 | 2
COc1ccc2ccccc2c1C=NNC(=O)c1cc(-c2ccc(C)cc2)n[nH]1 | 5
Nc1ccccc1SCc1cn2cccnc2n1 | 0
CCCCC[C@H](C)N1C[C@@H](COCc2ccccc2)Oc2cc(N3CC[C@@H](O)C3)ccc2S1(=O)=O | 2
O=C(CSc1nnc(-c2ccccn2)n1-c1ccc(Cl)cc1)Nc1ccc(S(=O)(=O)Nc2nccs2)cc1 | -3
O=c1cc2oc3cc(O)c(O)cc3c(-c3ccccc3[N+](=O)[O-])c-2cc1O | 21* | TbREL1 confirm=26*
COc1ccc(OC)c(-c2cc(C(=O)N3CCOCC3)no2)c1 | 100* | TbREL1 confirm=1
COc1ccc(C(C(=O)N(C)C2CCCC2)N(Cc2ccc(F)cc2)C(=O)c2cc(C)[nH]n2)cc1OC (stereo not given) | 4
SMILES | TbREL1 primary | others
COc1cccc(-c2nnc3sc(-c4ccc(Br)o4)nn23)c1 | -1
CC(C)CCOc1ccc(-c2c(=O)n(OCc3ccc([N+](=O)[O-])cc3)c3ccccc3[n+]2[O-])cc1 | -2
CCCCCCCN1C=CC(=O)CC1 | -4
Cc1ccc(C(=O)NCCn2c(N)c(C#N)c3nc4ccccc4nc32)cc1 | -2
CCSc1nnc(NC(=O)CSC2=NN3CCCC(=O)N=C3S2)s1 | 15* | TbREL1 confirm=1
COC(=O)C1=C(C)N(Cc2ccc(F)cc2)C(=S)NC1c1cccc(OC)c1 (stereo not given) | -6
CCOc1ccc(C(=O)N2CCn3c2nc2ccccc23)cc1 | 0
CCCCC[C@@H](C)N1C[C@@H](COCc2ccccc2)Oc2cc(N3CC[C@@H](N(C)C)C3)ccc2S1(=O)=O | 14* | TbREL1 confirm=4
O=C1NC[C@@H](Cc2ccc(O)cc2)N(CCc2cccc3ccccc23)C1=O | -3
O=c1nc2s/c(=C\c3ccco3)c(=O)n2nc1Cc1ccc(F)cc1 | 1
CN(C)C(=O)COc1ccc(C(=O)/C=C/c2cccnc2)cc1 | 8
Cc1sc2nc(SCC(=O)c3ccc(O)c(O)c3)n(C)c(=O)c2c1C | 4
CCOc1ccccc1C(=O)Nc1ccc(C(=O)NCC2COc3ccccc3O2)cc1 (stereo not given) | 3
C=CCNCCCCOc1c(Cl)cc(C)cc1Br | 7
COC(=O)[C@]12C[C@H](CC(=O)NCC3CCCCC3)C(=O)N(CCc3ccc(OC)c(OC)c3)C1=C[C@H](C(C)C)O[C@@H]2C1CC1 | 2
